Compound activity as filed in PubChem BioAssay.
An excerpt weighted towards active compounds, which were near 2.5% of everything screened.
Cruzain Triton – qHTS Assay for Promiscuous and Specific Inhibitors of Cruzain (with detergent); hit rate 0.43% among 200,000; Potency, µM, inactives show max response, negative = inhibition, usual class: inhibitors; Cruzipain (Trypanosoma cruzi), P25779; purified cruzain, Z-FR-AMC fluorescence, 0.01% Triton;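 further: plate controls were neutral wells for no effect and buffer without enzyme for full effect; nearly all actives have a fitted effect of over 40% in size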
Target sequence (P25779 123-467 limits assumed): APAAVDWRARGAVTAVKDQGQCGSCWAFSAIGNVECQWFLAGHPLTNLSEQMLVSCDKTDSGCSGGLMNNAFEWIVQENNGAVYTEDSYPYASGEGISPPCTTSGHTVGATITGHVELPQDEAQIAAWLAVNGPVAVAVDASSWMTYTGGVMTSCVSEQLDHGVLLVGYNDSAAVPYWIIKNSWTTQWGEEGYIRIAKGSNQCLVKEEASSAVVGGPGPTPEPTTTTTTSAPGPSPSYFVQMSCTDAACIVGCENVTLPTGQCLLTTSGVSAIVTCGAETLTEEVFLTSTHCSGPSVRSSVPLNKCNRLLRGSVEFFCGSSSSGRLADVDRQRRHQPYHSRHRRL
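Read-out: AMC fluorescence (360 nm excitation, 450 nm emission), four reads over 2 min, first-to-third difference used. Conditions: cruzain 1.5 nM, Z-FR-AMC 2 uM, pH 5.5 acetate, 5 mM DTT, 0.01% Triton X-100.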
Cruzain noTriton – qHTS Assay for Promiscuous and Specific Inhibitors of Cruzain (without detergent); hit rate 2.3% among 200,000; AID 1476, 2009; purified cruzain, Z-FR-AMC fluorescence, no detergent; Potency, µM, for the others: max response, negative = inhibition, actives largely listed as inhibitors;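 further: plate controls were enzyme without inhibitor for no effect and buffer without enzyme for full effect; nearly all actives have a fitted effect of over 40% in size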
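Purified cruzain at 1.5 nM, pre-incubated 15 min with compound at room temperature in 100 mM sodium acetate pH 5.5, 5 mM DTT, 0.00005% Triton X-100. Reaction started with 2 uM Z-FR-AMC; AMC fluorescence increase over 60 s gives rate.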
Papain inh – qHTS Assay for Inhibitors of Papain: Counterscreen for Cruzain Assay. hit rate 41% among 410. shares compounds with Cruzain Triton. purified papain, Z-FR-AMC fluorescence cleavage. Potency, µM, for the others: max response, negative = inhibition, actives largely listed as inhibitors;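 further: 0% = no-compound wells and -100% = no-enzyme wells; nearly all actives have a fitted effect of over 35% in size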
Target sequence (P00784 whole entry, looked up): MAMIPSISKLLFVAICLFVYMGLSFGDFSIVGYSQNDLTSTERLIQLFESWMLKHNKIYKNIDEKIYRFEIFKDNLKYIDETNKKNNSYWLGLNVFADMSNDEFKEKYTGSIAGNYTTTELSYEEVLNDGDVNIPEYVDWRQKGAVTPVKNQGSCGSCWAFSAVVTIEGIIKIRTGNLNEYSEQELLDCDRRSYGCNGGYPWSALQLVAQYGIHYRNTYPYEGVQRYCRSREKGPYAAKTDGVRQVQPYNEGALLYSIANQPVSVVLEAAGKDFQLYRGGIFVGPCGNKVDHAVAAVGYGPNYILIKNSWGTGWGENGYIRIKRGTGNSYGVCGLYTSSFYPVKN
Numbers without * were called inactive; u = inconclusive; x = not tested or not shown. The call rests on the fitted dose curve; in most records, active means well fitted curve in the direction sought with a large enough effect; inconclusive means small, poorly fitted or top-dose-only effect, or another doubt; inactive means no such curve, though single readings can be large; an effect the other way counts as inactive or inconclusive. Potency means the concentration at half of the fitted maximal effect.

SMILES | Cruzain Triton | Cruzain noTriton | Papain inh
CC(C)(C)c1ccc(S(=O)(=O)c2cnc(SCC(=O)Nc3ccc(F)c(Cl)c3)[nH]c2=O)cc1 | 20µM* | -2.6% | 2.82µM*
COc1ccc(NC(=O)C(=O)NCCC2=CCCCC2)c(OC)c1 | 1.8% | 3.4% | x
COc1ccc(-c2nc3c(=O)n(C)c(=O)nc-3n(C)n2)cc1 | x | x | -10.5%
Cc1cc(C(F)(F)F)n2nc(-c3ccc(Br)cc3)cc2n1 | -1.8% | 6.2% | x
O=C(CCC1N=C2c3ccccc3N=C(SCC(=O)Nc3ccc(F)cc3)N2C1=O)NCc1ccco1 (configuration not stated) | -1.9% | 16.3% | x
COCC(=O)N1CCC2(CC1)CN(C(c1ccccc1)c1ccccc1)C2 | 3.8% | -0.9% | x
O=C(CNC(=O)C1CCCCC1)OCC(=O)c1ccc(Br)cc1 | x | x | -24.2%
Cc1ccc(O/C=C2/Nn3c(nnc3-c3cc(-c4ccccc4)n[nH]3)S2)cc1 | x | x | 9.1%
c1ccc(C2Nc3ccccc3-c3nc4ccccc4n32)cc1 (configuration not stated) | -1.4% | u | x
COc1ccc(NC(=O)CCc2c(C)nc3c(c2C)c(=O)n(C)c(=O)n3C)c(OC)c1 | -0.4% | 2.5% | x
O=C(NC(Nc1cc(C(F)(F)F)ccc1Cl)C(=O)c1ccccc1)c1ccccc1 (configuration not stated) | -1.9% | u | x
CC(C)NC(=O)COC(=O)CNC(=O)C1CCCCC1 | x | x | -58.2%
Cc1nc2ccc(S(=O)(=O)CCC(=O)Nc3ccc(C)c(C)c3)cc2s1 | 1.7% | -3.3% | x
COc1ccc(-c2nc(C)sc2CC(=O)O)cc1 | 4.0% | 9.6% | x
Cc1ccc(C)n1-c1c(C(=O)NCC(C)c2ccccc2)sc2ncccc12 (configuration not stated) | -8.4% | 0.8% | x
O=C(c1cccs1)c1cn(CCOc2ccccc2Cl)c2ccccc12 | -3.0% | u | x
O=C(NCCc1nc2ccccc2n1CCCOc1ccccc1Cl)C1CCCCC1 | x | x | -16.7%
CCOc1cc2sc(N3CCC(C(=O)Nc4ccc(C(C)C)cc4)CC3)nc2cc1Br | -2.5% | -5.7% | x
Cc1sc2c(c1C)c(=O)n(Cc1ccccc1)c(=O)n2CC(=O)Nc1cccc(Cl)c1 | -4.6% | u | x
O=S(=O)(c1ccc(Cl)cc1)c1nc(-c2ccccc2)oc1N1CCN(c2ccccc2)CC1 | -1.8% | -2.0% | x
COc1ccc(Nc2nc(Cl)nc(NCCO)n2)cc1 | 0.6% | 11.5% | x
CC(C)(C)NC(=O)COC(=O)CNC(=O)C1CCCCC1 | x | x | -23.1%
CCCCNC(=O)Cn1c(SCc2cccc(C)c2)nc2ccncc21 | x | x | -14.9%
Cc1cccc(N(CC(=O)NCCSc2ccc(Cl)cc2)S(C)(=O)=O)c1C | -9.3% | 18.9% | x
CC(C)(C)c1ccc(CN2N=Nc3ccccc3S2(=O)=O)cc1 | -11.8% | u | x
SMILES | Cruzain Triton | Cruzain noTriton | Papain inh
COCCN(CCOC)c1nc(C)nc2c1nc(-c1ccccc1)n2CCN1CCOCC1 | 3.3% | 9.5% | x
Cn1nc(-c2ccc(F)cc2)nc2c(=O)n(C)c(=O)nc1-2 | x | x | -4.4%
Cc1cc(C)cc(NC(=O)C2CCC(CNS(=O)(=O)c3ccc4c(c3)C(C)(C)C(=O)N4C)CC2)c1 (configuration not stated) | -2.9% | u | x
CCNc1nc(C#N)nc(N2CCOCC2)n1 | x | x | 3.16µM*
Cc1ccc(C)c(-c2csc(-c3c(N)c(C(=O)c4ccc5c(c4)OCO5)n4ccccc34)n2)c1 | -2.7% | 3.16µM* | 12.4%
O=C(CCc1nc(-c2cccs2)no1)Nc1ccccc1[N+](=O)[O-] | -3.8% | -8.1% | x
O=C(Nc1ccc(-n2nncc2-c2ccccc2)cc1)c1ccccc1 | x | x | 4.8%
Cc1cccc2nc(Cn3c(=O)n(-c4ccccc4)c(=O)c4c5c(sc43)CCC5)cc(=O)n12 | -3.3% | -0.6% | x
COc1ccc(C(=O)C(C)OC(=O)CNC(=O)C2CCCCC2)cc1 (configuration not stated) | x | x | 11.2µM*
N#Cc1cc2c(=O)n3ccccc3nc2n(-c2nnc(SCc3ccccc3)s2)c1=O | 1.5% | 2.7% | x
CC1=C(C(N)=O)C(c2ccccc2Br)n2ncnc2N1 (configuration not stated) | -1.2% | 9.3% | x
COc1ccc(N(CC(O)Cn2c3ccccc3c3ccccc32)S(=O)(=O)c2ccccc2)cc1 (configuration not stated) | 33.0% | 15.8µM* | x
O=C(Cc1ccc(F)cc1)NCCc1csc(-c2ccc(C(F)(F)F)cc2)n1 | -10.4% | u | x
COc1ccc2[nH]c3c(c2c1)CCn1c-3nc2ccccc2c1=O | 1.4% | -13.4% | x
Cc1ccc(Nc2nc3ccccc3s2)cc1 | -10.4% | 7.6% | x
Cc1ccc(C)c(NC(=O)Cn2c(=O)n(CCCS(=O)(=O)C3CCCCC3)c(=O)c3ccccc32)c1 | -8.9% | -15.6% | x
CCC(C)[C@@H](NC(=O)OC(C)(C)C)c1nnc(S(=O)(=O)Cc2cccc(C)c2)o1 (some centres not stated) | 3.16µM* | 7.94µM* | 12.6µM*
CC(C)c1ccc(NC(=O)c2ccc(F)c(S(=O)(=O)N3CCCC3)c2)cc1 | 0.7% | 4.2% | x
COCCNC(=O)c1ccc2c(c1)N(Cc1cc(C)ccc1C)C(=O)c1ccccc1S2=O (configuration not stated) | -1.2% | u | x
CCOC(=O)c1sc(NC(=O)C(OC(C)=O)c2ccccc2)nc1C (configuration not stated) | -16.7% | -1.7% | x
COc1ccc(/C=C(\C#N)c2nc(-c3cc(Cl)ccc3OC)cs2)cc1 | 1.0% | -1.3% | x
COc1ccc(-c2cc(C)nc(SCc3cccc(C(=O)O)c3)n2)cc1 | -11.5% | 26.5% | x
O=S1(=O)c2ccccc2N=NN1Cc1ccc(Cl)c(Cl)c1 | 22.4µM* | u | -14.9%
O=C(COC(=O)CNC(=O)c1ccc(Br)o1)Nc1ccc2c(c1)OCCO2 | -1.3% | 11.1% | x
COc1ccc(CNC(=O)CSc2ncc3c(n2)-c2cc(Cl)ccc2N(C)S3(=O)=O)cc1 | 3.6% | -1.5% | x
SMILES | Cruzain Triton | Cruzain noTriton | Papain inh
O=C(CNC(=O)c1ccccc1)N[C@H](C(=O)Nc1cc(C(F)(F)F)ccc1Cl)c1ccccc1 | x | x | -3.7%
O=C(CN1C(=O)c2ccccc2C1=O)[C@@H](O)CN1C(=O)c2ccccc2C1=O | -1.9% | -6.6% | x
COc1ccc(Cl)cc1NC(=O)c1cc(=O)c2cc(C)cc(C)c2o1 | -2.2% | -2.1% | x
CCOC(=O)c1ccc(-n2c(CCC(=O)O)ccc2-c2ccccc2)cc1O | -20.2% | u | x
CN(C)C(=O)c1ccc(-c2nc(NCc3ccccc3)c3ccccc3n2)cc1 | -0.7% | -5.5% | x
Cc1ccc(C)c(OCCn2c(CCNC(=O)C3CCCCC3)nc3ccccc32)c1 | 1.26µM* | 1.4% | 3.8%
CC1(C)Oc2ccc(/C=C/C(=O)N3CCOCC3)c(O)c2C(N2CCOCC2)C1O (configuration not stated) | -8.0% | 2.3% | x
CCCCC1CCC(CCCC(C)CCC(=O)O)CC1 (configuration not stated) | -8.6% | 12.2% | x
COc1ccc(OC)c(C(=O)COC(=O)CNC(=O)C2CCCCC2)c1 | 4.47µM* | 5.01µM* | -15.1%
CCCCNC(=O)C(CC)n1c(SCc2cccc(F)c2)nc2ccncc21 (configuration not stated) | x | x | -10.2%
